# Assay results reported in PubChem BioAssay (NCI).
# About 83,000 compounds went through this panel and 20% of them were active in at least one assay; those are over-represented in the sample as a whole.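 Plates (96-well) were seeded with cells, treated with compound at one concentration, and incubated for 48 hours before percent growth was determined.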 Active and inactive are the calls of the source. Rule for the calls: active = growth percent below 10; inactive = the rest.
# Test system: A498 renal
# Test: NCI-60 one-dose screen, 48 h (100 = growth as untreated, 0 = no growth, -100 = all killed)
# Details: 10 µM unless noted
row,Compound,growth
1,CC(C)(C)c1[nH]nc2c1C(c1cc3ccccc3[nH]c1=O)Nc1cc(C(=O)OCc3ccccc3)ccc1N2 (stereo not drawn),65% (inactive)
2,COc1ccc2nc(-c3c(-c4ccccc4)nc4ncccn34)[nH]c2c1,86.6% (inactive)
3,O=C1NC(=Nc2ccc(S(=O)(=O)Nc3nccs3)cc2)S/C1=C\c1coc2ccccc2c1=O,101% (inactive)
4,CC(C)=CCC[C@](C)(O)[C@H]1CC[C@]2(C)[C@@H]1CC[C@@H]1[C@@]3(C)C/C(=C/c4ccc(Br)cc4)C(=O)C(C)(C)[C@@H]3CC[C@]12C,80.8% (inactive)
5,O=c1c2sc3ncc(Br)cc3c2ncn1-c1cccc(Cl)c1,71.7% (inactive)
6,O=Cc1nc2ccccc2[nH]1,105% (inactive)
7,CCc1ccc(-c2ccc(Nc3ccccc3)nn2)cc1S(N)(=O)=O,72.2% (inactive)
8,COc1ccc(-c2nc3ccccn3c2-c2nc3ccc(Cl)cc3[nH]2)cc1,91.9% (inactive)
9,Cn1cc(-c2nc(-c3c[nH]c4ncccc34)cs2)c2ccccc21,81.5% (inactive)
10,Cc1nn(-c2ccc(Br)cc2)c2nc3[nH]c(=O)[nH]c(=O)c3nc12,84.3% (inactive)
11,Cn1cc(-c2csc(-c3cn(C(=O)OC(C)(C)C)c4ccccc34)n2)c2cccnc21,79.7% (inactive)
12,CC(C)(C)c1ccc(OCCCCCCCN2CCNCC2)cc1,79.9% (inactive)
13,Nc1ccc(Cl)cn1,96.4% (inactive)
14,c1ccc2[nH]c(-c3cc(-c4ccc5c(c4)OCO5)n[nH]3)nc2c1,71.8% (inactive)
15,COc1cccc(NC(=O)c2sc3nc4c(cc3c2N)C(=O)CCC4)c1,-3.03% (active)
16,C=C(C)[C@@H]1CC[C@]2(C)[C@H](CC=C3[C@@H]4CC(C)(C)CC[C@]4(C=O)CC[C@]32C)[C@@]1(C)CCCN,97% (inactive)
17,O=c1c(CNc2ccc(S(=O)(=O)Nc3nccs3)cc2)coc2ccccc12,112% (inactive)

row,Compound,growth
1,COc1cc(-c2cc(-c3nc4ccc(F)cc4[nH]3)[nH]n2)cc(OC)c1OC,8.73% (active)
2,O=C1C(Cl)=C(Nc2ccc(S(=O)(=O)c3ccc(NC4=C(Cl)C(=O)c5ccccc5C4=O)cc3)cc2)C(=O)c2ccccc21,66.2% (inactive)
3,Fc1ccc2nc(-c3cc(-c4ccc5c(c4)OCO5)n[nH]3)[nH]c2c1,71.7% (inactive)
4,O=c1c(CNc2ccc(S(=O)(=O)Nc3ncccn3)cc2)coc2ccccc12,102% (inactive)
5,COc1ccc(-c2cc(/C=C/C(=O)c3ccc(N)cc3)[nH]n2)cc1,-16.8% (active)
6,COC(=O)[C@]12CC[C@@H](C(=O)/C=C/c3cccnc3)[C@@H]1[C@H]1CC[C@@H]3[C@@]4(C)C/C(=C/c5cccnc5)C(=O)C(C)(C)[C@@H]4CC[C@@]3(C)[C@]1(C)CC2,-91.2% (active)
7,NC1(N)C=CC2=C(C=C1)C1(N)C3=C(C=CC(N)(N)C=C3)N2C2(N)C3=C(C=CC(N)(N)C=C3)N1C1=C2C=CC(N)(N)C=C1,88.3% (inactive)
8,CCCCC(=O)OC1CCCCC1C (stereo not drawn),93.2% (inactive)
9,COc1ccc(/C=C/C(=O)NCCO)cc1,85% (inactive)
10,COc1ccc2c(c1)C/C(=C\c1cc(-c3cc(OC)c(OC)c(OC)c3)n[nH]1)C2=O,87.4% (inactive)
11,COc1ccc(NC(=O)c2ccc3c(c2)nc(-c2cc4ccccc4[nH]c2=O)n3-c2cc(C(C)(C)C)[nH]n2)cc1,85.8% (inactive)
12,COc1ccc2nc(-c3cc(-c4cc(OC)c(OC)c(OC)c4)n[nH]3)[nH]c2c1,15.5% (inactive)
13,Nc1nc2c(c(=O)[nH]1)C(c1ccc3c(c1)OCO3)C=C(C(=O)O)N2 (stereo not drawn),94.7% (inactive)
14,COc1ccc(-c2cc(/C=C/C(=O)c3ccc(OC)c(OC)c3)[nH]n2)cc1,-4.05% (active)
15,COc1cc2c(cc1OC)C(=O)/C(=C/c1cc(-c3ccc4c(c3)OCO4)n[nH]1)C2,25.8% (inactive)
16,COc1cc(-c2cc(-c3nc4ccccc4[nH]3)[nH]n2)cc(OC)c1OC,17.2% (inactive)
